Source: PubChem BioAssay (Broad Institute)
ROS inducer: ROS inducers in U2OS cancer cells, primary screen, cell-based, H2DCF-DA fluorescence | AID 624156, 2012 | U2OS ROS induction | 46,000 tested, 2% active | ROS induction (% of piperlongumine), % at 10 µM; in the data active means ROS induction above about 79%, passing the limit was not always enough
PD-1 reverse act: activators reversing PD-1 mediated T-cell inhibition, primary screen, luminescence, primary human CD4 T cells, PD-L1 beads | CellTiter-Glo 96 h | activation, % (concentration not given with the values) | 29,000 tested, under 10 active; call rule not given here
YB-1 expr inh: inhibitors of YB-1 gene expression, primary screen, cell-based, fluorescence; U2OS, qRT-PCR YB-1 vs CDIP delta delta Cp, 16 h; active compounds read high; zero = DMSO, each unit about twofold; 30,000 tested, 0.37% active; delta delta Cp (YB-1 minus CDIP) (concentration not given with the values);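 active means delta delta Cp rounded down to an integer at or above 3, about 3 SD of DMSO wells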;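 further: higher means less YB-1 transcript or more CDIP transcript relative to DMSO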
A number is an active result; - = inactive; . = not tested or not shown. This is a sample that favours compounds with a hit; in the whole collection about 2.3% have one here.

SMILES	ROS inducer	PD-1 reverse act	YB-1 expr inh
Cc1ccc(-c2cc(=O)c3ccc4ccccc4c3o2)cc1	94.9	.	.
O=C1c2ccccc2C2=Nc3ccccc3SC(c3ccc(F)cc3)C12 (stereo not given)	-	.	.
CC(C)NC(=O)N(C)C[C@@H]1Oc2c(NC(=O)Nc3ccc(F)cc3)cccc2C(=O)N([C@H](C)CO)C[C@H]1C	-	-	-
COc1ccc(S(=O)(=O)N(C)C[C@H]2Oc3ccc(NS(=O)(=O)c4c(C)noc4C)cc3CC(=O)N([C@H](C)CO)C[C@H]2C)cc1	-	-	-
C[C@@H]1CN([C@@H](C)CO)C(=O)c2cc(NS(=O)(=O)c3ccccc3)ccc2O[C@H]1CN(C)Cc1ccc(C(F)(F)F)cc1	82	-	-
COc1ccccc1NC(=O)C1=C(C)Nc2ncnn2C1c1ccccc1C(=O)O (stereo not given)	-	-	.
COC(=O)c1ccccc1NC(=O)CNC(=O)c1ccc(C(C)(C)C)cc1	-	-	.
COC(=O)c1ccc([C@@H]2C=C(C(=O)N3CCN(Cc4ccc5c(c4)OCO5)CC3)O[C@H](OCc3ccc(CO)cc3)C2)cc1	99.8	.	-
COc1ccc(S(=O)(=O)Nc2cccc3c2O[C@@H](CN(C)Cc2ccc(Oc4ccccc4)cc2)[C@H](C)CN([C@@H](C)CO)C3=O)cc1	-	-	-
CC(C)NC(=O)Nc1ccc2c(c1)CC(=O)N([C@H](C)CO)C[C@H](C)[C@H](CN(C)Cc1ccc(Oc3ccccc3)cc1)O2	-	-	-
CCCN(CCC)C(=O)c1cc2c(n(-c3ccc(Cl)c(Cl)c3)c1=O)CC(C)(C)CC2=O	-	.	.
CC1=C(C(=O)Nc2ccccc2C)C(c2cccc([N+](=O)[O-])c2)n2ncnc2N1 (stereo not given)	-	-	.
Cc1cccc(C2Sc3ccccc3N=C3c4ccccc4C(=O)C32)c1 (stereo not given)	105.5	-	-
CCCc1nn(C)c2c(=O)[nH]c(-c3cc(S(=O)(=O)N4CCN(C)CC4)ccc3OCC)nc12	-	.	-
O=C(Nc1ccccc1)c1ccc(CSc2nnc(-c3ccncc3)n2-c2ccccc2)cc1	109.2	-	.
C[C@H](CO)N1C[C@H](C)[C@@H](CN(C)Cc2ccc3c(c2)OCO3)Oc2ccc(NC(=O)Cc3cn(C)c4ccccc34)cc2C1=O	117	-	-
O=C(NCc1ccco1)c1ccc2c(=O)n(C3CCCCC3)c(SCc3cccc(F)c3)nc2c1	-	.	.
N#Cc1c2c(c(NCCN3CCCCC3)n3c1nc1ccccc13)CCC2	-	.	.
COc1ccc(C)cc1N(CC(=O)Nc1ccc(I)cc1)S(C)(=O)=O	-	-	.
CCOC(=O)c1nnn2c1nc(N(CC)CC)c1ccccc12	-	-	-
CC(=O)c1cccc(NC(=O)CSc2nccc(C)n2)c1	-	-	.
CC(C)(C)c1ccc(NC(=O)c2ccc(N3C(=O)CSCC3=O)cc2)cc1	150	.	.
COc1cc2c(cc1OC)CN(C(=O)[C@@H]1[C@H]3C(=O)O[C@H](c4ccccc4)[C@H](c4ccccc4)N3[C@H](c3ccccc3OCCO)[C@@]13C(=O)Nc1ccc(C#CCCO)cc13)CC2	-	.	-
C[C@H](CO)N1C[C@H](C)[C@@H](CN(C)Cc2ccc(Oc3ccccc3)cc2)Oc2c(NS(=O)(=O)c3ccc(Cl)cc3)cccc2C1=O	112.3	-	-
N#Cc1c(NC(=O)C(F)(F)F)sc2c1CCCC2	-	.	.
SMILES	ROS inducer	PD-1 reverse act	YB-1 expr inh
CCOC(=O)CNc1nnc(-c2ccccc2)c(-c2ccccc2)c1C#N	-	.	.
CC1=CC(C)C2(COC(=O)NC3CCCCC3)COC3(CCCC3)C1C2C (stereo not given)	-	-	-
O=[N+]([O-])c1ccccc1-c1ccc(-c2nn3c(-c4ccccc4)nnc3s2)o1	174.0	-	.
C=C(C)C(=O)O[C@H]1[C@H]2C(=C)C(=O)O[C@@H]2C[C@@H](C)/C=C/C(=O)[C@](C)(O)[C@@H]1OC(=O)C(=C)C	-	-	-
COC(=O)c1c(C)cc2c(c(C)c1=O)OC1(C2)C(C)CCC2C(C)(C)OC(=O)C=CC21C (stereo not given)	-	-	-
COc1ccc(CNc2cc(-c3nn4c(C)nnc4s3)ccc2C)cc1OC	-	-	.
CCOC(=O)c1ccc2nc(C(F)(F)F)cc(N3CCN(c4ccccc4)CC3)c2c1	-	.	.
CCOC(=O)c1c(CS(=O)c2ccc(Cl)cc2)oc2c(F)c(F)c(F)c(F)c12 (stereo not given)	-	.	.
COc1ccc(CN(C)C[C@@H]2OCCCC[C@@H](C)Oc3ccc(NC(=O)c4ccncc4)cc3C(=O)N([C@H](C)CO)C[C@@H]2C)cc1	-	.	-
